Each structure is given as a SMILES string. Records with an inconclusive call do not appear. Where a call stands in place of a potency, no number is given. Calls of active or inactive are those of the source. Calls come from the whole dose curve; as a rule, active = well fitted cell-killing curve with a large enough effect in the repeat runs; inconclusive = weak or mixed curves, or effect the other way; inactive = flat fitted curve, though single readings scatter.
Potency is the fitted concentration of half-maximal effect.

The experiment is described as follows: qHTS assay to identify small molecule antagonists of the androgen receptor (AR) signaling pathway using the MDA cell line in the presence of 0.5 nM R1881 - cell viability counter screen (AID 1259242). Note: nearly all actives have a fitted effect of over 45% in size. The settings on record: MDA-kb2 viability, CellTiter-Fluor protease fluorescence, 16 h; series mostly up to 92.4 µM. The source says: U.S. Tox21 Program National Center for Advancing Translational Sciences [NCATS] NIH Chemical Genomics Center [NCGC] U.S. Environmental Protection Agency [EPA] National Institutes of Environmental Health Sciences [NIEHS] National Toxicology Program [NTP] U.S. Food and Drug Administration [FDA] Tox21 Assay Overview: Androgen receptor (AR) is an important member of the nuclear receptor family. Its signaling plays a critical role in AR-dependent prostate cancer and other androgen related diseases. Considerable attention has been given in the past decades to develop methods to study and screen for the environmental chemicals that have the potential to interfere with metabolic homeostasis, reproduction, developmental and behavioral functions. Therefore AR binding assay for screening androgen antagonists can be used to identify potential endocrine disruptors. MDA-kb2 cells (from ATCC, deposited by Wilson et al.) were used to screen for AR inhibitors against Tox21 compound libraries. These cells are human breast carcinoma cells that were stably transfected with a luciferase reporter gene under control of the MMTV promoter that contains response elements for both androgen receptor (AR) and glucocorticoid receptor (GR). The current screening for identification of AR inhibitors against Tox21 libraries used lower concentration of (0.5 nM) R1881 as a stimulator. The cytotoxicity of the Tox21 compound libraries against MDA-kb2 cell line was tested by measuring live-cell protease activity using CellTiter-Fluor assay in the same wells.
Tox21 Assay Protocol Summary: MDA-kb2 cells (cells cultured without CO2) were dispensed at 3,000 cells/well in 4 uL of culture medium into white wall/solid-bottom 1536-well plates (Corning Life Sciences, Corning, NY) using a Multidrop Combi (ThermoFisher Scientific, Waltham, MA) dispenser. After the assay plates were incubated at a 37C and 0% CO2 for 5 hr, 23 nL of compounds dissolved in DMSO, positive controls or DMSO only was transferred to the assay plate by a Pintool station (Kalypsys, San Diego, CA). The transfer of compounds was followed by the addition of 1 uL of 0.5 nM (final concentration) agonist (R1881)/culture medium using a Flying Reagent Dispenser (FRD, Aurora Discovery, San Diego, CA). The plates were incubated at 37C and 0% CO2 for 16 hr. For cytotoxicity assay, 1 uL of CellTiter-Fluor reagent (Promega Corporation, Madison, WI) was added to each well using the FRD and after 30 min incubation at 37C and 0% CO2, The fluorescence intensity was measured using ViewLux plate reader (PerkinElmer, Shelton, CT).
In the case of `CCCCCCCCS(=O)C(C)Cc1ccc2c(c1)OCO2` (stereo not given), the Potency result was “inactive”. Regarding `O=C(O)c1cc(O)c2c(c1)C(=O)c1cccc(O)c1C2=O`, the Potency entry is “inactive”.

Consider `Nc1ccc(N)c2ccccc12`, for which the Potency is 61.1 µM (active). The same measure for `CNc1ccc(O)cc1`: 61 µM (active); for `CCCN(CCC)C(=O)C(CCC(=O)OCCCN1CCN(CCOC(=O)Cc2c(C)n(C(=O)c3ccc(Cl)cc3)c3ccc(OC)cc23)CC1)NC(=O)c1ccccc1` (stereo not given): “inactive”; for `CSc1ccc(C(=O)c2[nH]c(=O)[nH]c2C)cc1`: “inactive”. For `CCC(C)(C)C1CCCCC1OC(C)=O` (stereo not given), the Potency entry is “inactive”. The same measure for `Clc1ccc2cc3ccccc3cc2c1`: “inactive”; for `CC(=O)SC[C@@H](Cc1ccccc1)C(=O)NCC(=O)OCc1ccccc1`: “inactive”; for `CC1=C(/C=C/C(C)=C/C=C/C(C)=C/C=O)C(C)(C)CCC1`: 60.8 µM (active). The same measure for `OCc1c[nH]c2ccccc12`: “inactive”; for `Cc1ccc2oc(CN(Cc3ccccc3)C(=O)Nc3c(F)cc(F)cc3F)c(-c3ccc(Cl)cc3)c2c1`: “inactive”; for `CC(C)CCCCCCCCCCCCCCC(=O)O`: “inactive”. Next, `CCN(CC)CCNC(=O)c1c(C)[nH]c(/C=C2\C(=O)Nc3ccc(F)cc32)c1C`: 29.8 µM (active); `O=C(Oc1ccccc1)c1ccccc1C(=O)Oc1ccccc1`: “inactive”. Consider `CCCCCCCC[P+](CCCCCCCC)(CCCCCCCC)CCCCCCCC`, for which the Potency is 4.3 µM (active).

As to `C[n+]1ccn(Cc2ccccc2)c1`, the Potency entry was “inactive”.

Consider `C[C@@H](NCCCc1cccc(C(F)(F)F)c1)c1cccc2ccccc12`, for which the Potency was 23.7 µM (active). Next, `CO[Si](CCCNc1ccccc1)(OC)OC`: “inactive”; `O=c1[nH]sc2cc(Cl)ccc12`: “inactive”. As for `CCC(C)Nc1ccc(NC(C)CC)cc1` (stereo not given), the Potency was 24.8 µM (active). For the compound `O=c1cccccc1O`, the Potency entry was “inactive”.

For `Cc1cc(O)c(C(C)(C)C)cc1Sc1cc(C(C)(C)C)c(O)cc1C`, the Potency is 43.2 µM (active).

On to `Cc1[nH]nc2c1N=C(c1ccccc1Cl)c1cc([N+](=O)[O-])ccc1N2`, for which the Potency is 27.3 µM (active). In the case of `O=C(N/N=C/c1ccccc1O)c1ccncc1`, the Potency entry was “inactive”.

Turning to `CNC(=O)c1ccccc1`, the Potency result was “inactive”. Next, `Cc1ccc(O)c(C(C)(C)C)c1`: “inactive”; `CCCCCCCCCCn1cc[n+](CCCCCCCCCC)c1C`: 30.7 µM (active); `CCCCCOC(=O)CCCC`: “inactive”. On to `CC(=O)S[C@@H]1CC2=CC(=O)CC[C@]2(C)[C@H]2CC[C@@]3(C)[C@@H](CC[C@@]34CCC(=O)O4)[C@H]12`, for which the Potency result was “inactive”.

For `CC(C)(C)C(=O)OCOC(=O)[C@@H]1N2C(=O)[C@@H](NC(=O)[C@H](N)c3ccccc3)[C@H]2SC1(C)C`, the Potency result was “inactive”. As for `O=C(c1ccc(O)cc1O)c1ccc(O)cc1O`, the Potency entry was “inactive”.

As to `CCCCCCCCCCCCCCCS(=O)(=O)Oc1ccccc1`, the Potency entry is “inactive”. With `CCc1oc2ccccc2c1C(=O)c1cc(Br)c(O)c(Br)c1`, the Potency result was “inactive”.

As to `NNC(=O)c1cccc(C(=O)NN)c1`, the Potency entry is “inactive”. Next, `N#CC1(c2ccc(F)cc2)CCC(=O)CC1`: “inactive”; `CSc1ccc(/C=C2/C(C)=C(CC(=O)O)c3cc(F)ccc32)cc1`: “inactive”.

Regarding `CCCCCCCCCCCCCC[P+](CCCC)(CCCC)CCCC` (tested in a mixture with another compound), the Potency is 19.4 µM (active).

On to `C[C@@H]1C[C@H]2[C@@H]3CCC4=CC(=O)C=C[C@]4(C)[C@@]3(Cl)[C@@H](O)C[C@]2(C)[C@@]1(OC(=O)c1ccco1)C(=O)CCl`, for which the Potency result was “inactive”. As for `COc1cc(/C=C/C(=O)O[C@H]2CC[C@]34C[C@]35CC[C@]3(C)[C@@H]([C@H](C)CCC=C(C)C)CC[C@@]3(C)[C@@H]5CC[C@H]4C2(C)C)ccc1O`, the Potency entry is “inactive”.

Values taken from PubChem BioAssay (Tox21).
